Assay outcomes deposited in PubChem by several laboratories.
MEX-5 binding: MEX-5 zinc finger RNA-binding disruptors – biochemical, C. elegans, fluorescence polarization, MLPCN library, primary screen | activity score (negative = inhibition of binding), % at 10 µM | Zinc finger protein mex-5 (Caenorhabditis elegans), Q9XUB2 | 300,000 compounds, 0.38% hits | MEX-5/FITC-TCR2 RNA binding; active compounds read low | AID 1832, 2009;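 active = inhibition past about -25% in most replicates, and total fluorescence under double the plate's negative control median, limit read from the data; inconclusive = replicates evenly split on the limit, or fluorescence at least double controls; inactive = too little inhibition in most replicates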;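 note: 0% = DMSO and -100% = 5 µM competing unlabeled TCR2 RNA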
GLD-1 RNA inh: GLD-1/TGE RNA complex disruptors, primary screen, biochemical, fluorescence polarization; 320,000 compounds, 0.44% hits; AID 2280, 2010; purified GLD-1 + fluorescein TGE RNA; inhibition, % at 5.96 µM; Female germline-specific tumor suppressor gld-1 (Caenorhabditis elegans), Q17339;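 active = percent inhibition above a per-plate cutoff, the plate mean of test compounds plus 3 SD, cut at about 30% in these data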;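 note: 0% = DMSO wells with GLD-1 and probe and 100% = wells lacking GLD-1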
E coli Lon inh: inhibitors of E. coli Lon protease, primary screen, biochemical, fluorescence polarization; P0A9M0; purified E. coli Lon protease; inhibition, % at 7.94 µM; 360,000 compounds, 0.42% hits; AID 602123, 2011; in the data active = inhibition above about 13%, passing the limit was not always enough;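 note: 0% = enzyme with probe and DMSO and 100% = no enzyme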
MCL1-BIM inh: inhibitors of MCL1 binding to BIM-BH3, primary screen, biochemical, fluorescence polarization. GST-MCL1 / FITC-Bim-BH3 fluorescence polarization. Induced myeloid leukemia cell differentiation protein Mcl-1 (Homo sapiens), Q07820. 320,000 compounds, 0.68% hits. AID 2057, 2009. inhibition, % at 10.9 µM;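 active = inhibition above the mean inhibition of all tested compounds plus 3 SD, set per campaign, cut at about 40% in these data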;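 note: 0% = DMSO wells and 100% = unlabeled Bim-BH3 peptide control; higher means more loss of mP so more displacement of Bim peptide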
Target sequence (Q07820 whole entry, looked up): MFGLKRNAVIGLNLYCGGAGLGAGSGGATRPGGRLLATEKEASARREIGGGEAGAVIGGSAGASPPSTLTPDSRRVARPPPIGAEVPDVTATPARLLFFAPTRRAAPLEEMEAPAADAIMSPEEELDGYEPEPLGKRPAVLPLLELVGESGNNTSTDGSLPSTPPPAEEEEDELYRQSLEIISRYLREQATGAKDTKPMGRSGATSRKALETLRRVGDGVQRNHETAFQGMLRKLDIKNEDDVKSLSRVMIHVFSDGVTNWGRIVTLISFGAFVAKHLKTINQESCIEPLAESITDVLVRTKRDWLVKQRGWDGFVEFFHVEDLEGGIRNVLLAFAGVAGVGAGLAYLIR
BCLXL inh: inhibitors of human Bcl-xL, primary screen, biochemical, fluorescence polarization, HTS. GST-Bcl-xL / FITC-Bim BH3 peptide fluorescence polarization. AID 2129, 2009. 320,000 compounds, 0.7% hits. inhibition, % at 10.9 µM. Bcl-2-like protein 1 (Homo sapiens), Q07817;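 active = inhibition above the mean of all tested compounds plus 3 SD, cutoff set per campaign, cut at about 30% in these data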;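 note: 0% = DMSO wells and 100% = unlabeled Bim-BH3 peptide competitor; inhibitors lower millipolarization by displacing the labeled peptide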
Target sequence (Q07817 whole entry, looked up): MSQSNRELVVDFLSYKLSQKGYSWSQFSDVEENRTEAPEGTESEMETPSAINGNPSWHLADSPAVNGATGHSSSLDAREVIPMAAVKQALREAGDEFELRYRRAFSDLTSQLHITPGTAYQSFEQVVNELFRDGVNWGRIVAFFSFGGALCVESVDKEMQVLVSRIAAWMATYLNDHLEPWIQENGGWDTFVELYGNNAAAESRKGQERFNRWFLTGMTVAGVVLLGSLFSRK
BCLXL inh confirm: Bcl-xL inhibitors blocking Bim BH3 binding, confirmation, counter-screen for MCL1 inhibitor project, biochemical, fluorescence polarization. shares compounds with MCL1-BIM inh. GST-Bcl-xL / FITC-Bim BH3 peptide FP binding. inhibition, % at 10.9 µM. 1,700 compounds, 54% hits;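 active = inhibition above a cutoff equal to the mean inhibition of all tested compounds plus 3 SD, cut at about 30% in these data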;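 note: 0% = DMSO wells and 100% = unlabeled Bim BH3 control peptide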
MCL1 inh confirm: inhibitors of MCL1 binding to BIM-BH3, confirmation, biochemical, fluorescence polarization, triplicate; inhibition, % at 10.9 µM; GST-MCL1 / FITC-Bim-BH3 fluorescence polarization; 1,700 compounds, 61% hits; shares compounds with MCL1-BIM inh;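 active = inhibition above the average of all tested compounds plus 3 SD, cut at about 40% in these data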;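 note: 0% = DMSO wells and 100% = unlabeled Bim-BH3 control peptide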
Active calls of the source: *; ? = inconclusive; . = no result shown; + = active, no number. A selection: hits, their analogues and other compounds. The true share with any hit is near 1.4%.

SMILES | MEX-5 binding | GLD-1 RNA inh | E coli Lon inh | MCL1-BIM inh | BCLXL inh | BCLXL inh confirm | MCL1 inh confirm
COc1ccccc1NC(=O)Cn1cnc2c(nnn2-c2ccc(C)cc2)c1=O | 2 | 1 | -7 | 1 | 2 | . | .
COC/C=C/C1=CC2=CC(=O)C(C)(OC(=O)C3CCCC3)C(=O)C2=CO1 (configuration not stated) | -3 | 20 | 6 | 26 | 14 | . | .
O=C1C(Cl)=C(NC(=O)c2ccccc2)C(=O)C(Cl)=C1NC(=O)c1ccccc1 | -86* | 22 | 19 | 57* | 36* | 54* | 57*
CC1CCCN(CC(O)COc2ccc(S(=O)(=O)N3CCCC3)cc2[N+](=O)[O-])C1 (configuration not stated) | . | -1 | -12 | 54* | 7 | 6 | 3
Cc1ccc(CNC(=O)C2CC(=O)N(C3CCCC3)C2)cc1 (configuration not stated) | . | 3 | -8 | -3 | 7 | . | .
COC(=O)c1c(Cl)c2n3ccccc3c(C)c(-c3ccccc3)c-2c1C(=O)OC | -41* | 179* | 20 | + | 172* | 37* | 35
CCCCc1c(-c2ccccc2OC)ncn1CCc1ccccc1Cl | . | . | 3 | . | . | . | .
COCCn1c(C)c(C)c(S(=O)(=O)c2ccccc2)c1N | 2 | 29 | 8 | 72* | 68* | 44* | 62*
Cc1cccc(NC(=O)CNC(=O)c2cccc(-n3cccc3)c2)c1C | -1 | -7 | -12 | 49* | 7 | 7 | 57*
COC(=O)c1ccc(C(=O)Nc2ccc(N)cc2N)cc1 | 3 | -81 | -334 | 77* | 76* | 21 | 24
CC(=O)Nc1cccc(C2=CC(c3ccco3)n3ncnc3N2)c1 (configuration not stated) | -87* | 69* | . | 123* | 116* | 141* | 177*
O=C(O)C(S)C(S)C(=O)O (configuration not stated) | -21 | 9 | -7 | 84* | 28 | 38* | 86*
c1ccc2c(c1)CN1C(=N2)COc2ccccc2C1c1nc2ccccc2[nH]1 (configuration not stated) | . | . | -4 | . | . | . | .
O=c1c(-c2ccc([N+](=O)[O-])cc2)coc2c(O)c(O)ccc12 | -10 | 3 | -3 | 45* | 26 | 43* | 63*
CC(C(=O)N1CCc2ccccc21)n1cnc2c1c(=O)n(C)c(=O)n2C (configuration not stated) | . | 4 | -8 | -2 | -2 | . | .
Cc1ccc(C(=O)Nc2nnc(CC(=O)N/N=C/c3ccc(O)c(O)c3)s2)cc1 | -1 | 11 | -9 | 76* | 28 | 51* | 80*
Cc1ccc(C2Nc3cccc4cccc(c34)N2)s1 | -2 | 22 | -1 | 61* | 51* | 16 | 8
CCCCCOc1ccc(C2NC(=O)NC2=O)cc1 (configuration not stated) | 4 | 5 | -1 | 0 | -2 | . | .
Nc1ccc2nc(-c3ccccc3)c(-c3ccccc3)nc2c1 | -40* | 73* | 13 | 60* | 49* | 63* | 54*
CN1CCN(C2=C(Cl)C(=O)C(c3cnc(N4CCCCC4)s3)=C(Cl)C2=O)CC1 | -71* | 27 | 8 | 93* | 77* | 72* | 92*
COc1ccc(C)cc1NC(=O)CCS(=O)(=O)c1cc2c(cc1Cl)NC(=O)CO2 | 2 | 12 | -10 | -1 | -2 | . | .
CNCCCOc1cccc(Oc2ccccc2)c1 | 0 | 3 | 3 | 46* | 3 | 5 | 2
O=C1C(=Cc2ccc(Br)o2)C(=O)c2ccccc21 | . | 6 | 7 | 92* | 47* | 43* | 64*
COc1cc2[nH]c(=S)nc(NCc3ccccc3)c2cc1OC | 1 | -1 | 6 | -1 | 3 | . | .
CN(C)c1nc(-c2cn(CCC#N)c3ccccc23)cs1 | -5 | 34* | 16 | 69* | 65* | 34* | 49*
SMILES | MEX-5 binding | GLD-1 RNA inh | E coli Lon inh | MCL1-BIM inh | BCLXL inh | BCLXL inh confirm | MCL1 inh confirm
CC1Sc2ccc(S(=O)(=O)CCC(=O)Nc3cc(F)ccc3F)cc2NC1=O (configuration not stated) | 2 | 0 | -1 | 3 | 3 | . | .
Cn1c(N)c(C(=O)CSc2nc(C3CC3)n(-c3ccccc3)n2)c(=O)[nH]c1=O | . | -4 | 1 | 69* | 10 | -12 | -14
Cc1ccc(NC(=S)NC(=O)C2CC2)c(C)c1 | -1 | 7 | -4 | 15 | 5 | . | .
O=C(CN1CCCc2ccccc21)NCc1ccccc1Cl | -1 | -64 | -25 | 68* | 62* | 11 | -2
COCc1cc(=O)n2[nH]c(-c3ccco3)cc2n1 | -2 | 11 | 6 | 3 | 0 | . | .
Cc1ccn2cc(-c3ccc(O)c(O)c3)nc2c1 | -46* | 2 | -4 | 56* | 25 | 58* | 58*
CC1(OC(=O)c2ccc(Cl)nc2)C(=O)C=C2C=C3CCCN3C=C2C1=O (configuration not stated) | . | 12 | 9 | 26 | 13 | . | .
O=C(/C=C/c1ccc(O)c(O)c1)OCCc1ccccc1 | -1 | 6 | 0 | 33 | 18 | . | .
CCc1cccc2cc3c(N)c(C(=O)Nc4ccc(S(=O)(=O)N5CCCC5)cc4)sc3nc12 | -24 | 61* | -108 | 94* | 104* | 43* | 67*
COC(=O)C1Sc2[nH]c(=O)sc2C(c2ccc(Cl)cc2)C1C(=O)OC (configuration not stated) | 0 | 6 | 0 | 4 | 8 | . | .
Cc1ccc[n+](-c2[nH]c(=O)sc2/C=N/NC(=O)c2ccccc2[O-])c1 | -27* | 31* | 6 | 75* | 44* | 39* | 56*
Nc1cc2c(cc1[N+](=O)[O-])OCCO2 | 1 | -5 | -2 | 1 | -4 | . | .
O=S(=O)(Nc1nc2ccccc2nc1-[n+]1cccc(N=C([O-])c2ccccc2Cl)c1)c1ccccc1 | -9 | 13 | . | 84* | 71* | 60* | 90*
O=C(N/N=C/c1sc(=O)[nH]c1-[n+]1ccccc1)c1ccccc1[O-] | -23 | 28 | 1 | 55* | 44* | 46* | 64*
CC(=O)c1sc2nc(-c3cccs3)cc(C(F)(F)F)c2c1N | -30* | -4 | -21 | 68* | 63* | 74* | 83*
